According to PubChem BioAssay (EPA / NIEHS):
Values joined by “and” are separate entries in the source; they are usually repeats but may differ in a detail not shown here. Identical values can stand only once. Records with an inconclusive call do not appear. Some compounds were tested as several samples or in several runs, with calls that do not always agree. Active and inactive are the calls of the source. Rule for the calls, unless noted: active = hit-call score of the fitted dose curve at least 0.9, where 1 is the maximum; inactive = score below 0.9.

Key:
[1] = CCTE_Shafer_MEA_acute_per_burst_spike_number_mean: CCTE's Neural Acute Assay for Average Number of Spikes Per Burst, Shafer Lab (AID 2284015);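 note: hits are decreases in mean spikes per burst versus baseline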
Procedure, shortened: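 Read-out: percent change in mean spikes per burst, each well's post-exposure 40-min recording versus its own 40-min baseline. Rat cortical cultures, DIV 13 or 15, compounds 0.03-40 uM; DMSO is negative control, loss-of-signal fitting.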

[2] = CCTE_Shafer_MEA_acute_interburst_interval_mean: CCTE's Neural Acute Assay for Mean Interburst Interval, Shafer Lab (AID 2284016);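 note: percent change of mean interburst interval versus each well's own pre-dose baseline; curves fitted for decrease in interburst interval relative to DMSO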
Procedure, shortened: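 Rat cortical cultures, DIV 13/15; 20 min equilibration, 40 min baseline, compound 0.03-40 uM, 40 min re-recording, 37 C. Spikes detected at 8x rms noise (300-5000 Hz band-pass). Endpoint: % change in interburst interval, fitted in loss direction vs DMSO.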

[3] = CCTE_Shafer_MEA_acute_burst_percentage_mean: CCTE's Neural Acute Assay for Percentage of Spikes in a Burst, Shafer Lab (AID 2284017);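 for AC50: curve fitted for loss of signal so potency reflects decreased burst percentage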
Procedure, shortened: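 Rat cortical cultures, DIV 13/15, 37 C. Spikes detected at 8x rms noise (300-5000 Hz band-pass). Burst spikes/total spikes averaged across electrodes per well; % change post- vs pre-treatment (40 min each), loss-of-signal fit vs DMSO.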

[4] = CCTE_Shafer_MEA_acute_burst_percentage_std: CCTE's Neural Acute Assay for Standard Deviation of Burst Percentage, Shafer Lab (AID 2284018);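 note: fitted in the negative direction so actives lower burst percentage SD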
Procedure, shortened: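 Rat primary cortical neurons on 48-well MEAs, DIV 13 or 15, 37 C. 40-min baseline then 40-min recording with compound (0.03-40 uM); well-level SD of per-electrode burst spike percentage, expressed as percent change from baseline.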

[5] = CCTE_Shafer_MEA_acute_per_network_burst_spike_number_std: CCTE's Neural Acute Assay for Standard Deviation of Number of Spikes in a Network Burst, Shafer Lab (AID 2284020);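 note: fitted for decrease in spike-number SD versus DMSO so actives lower it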
Procedure, shortened: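 Rat cortical cultures, DIV 13/15, 37 C; 20-min stabilisation, 40-min baseline, compound 0.03-40 uM, 40-min re-record. Spikes detected at 8x rms noise (300-5000 Hz band-pass). Readout: % change from baseline in per-burst spike-number SD.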

[6] = CCTE_Shafer_MEA_acute_per_network_burst_electrodes_number_mean: CCTE's Neural Acute Assay for Mean Number of Electrodes in a Network Burst, Shafer Lab (AID 2284021);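 note: curves fitted for decreases only so hits reduce electrodes per burst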
Procedure, shortened: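 Cultures of rat cortex neurons were exposed on DIV 13 or 15 to compounds at 0.03-40 uM in at least three wells each. Activity over 40 min before and 40 min after exposure at 37 C gave the percent change in electrodes per network burst.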

[7] = CCTE_Shafer_MEA_acute_network_burst_percentage: CCTE's Neural Acute Assay for Percentage of Network Bursts, Shafer Lab (AID 2284022);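 note: curves fitted for loss so actives lower network burst percentage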;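 for outcome: rat primary cortical neuron networks on multiwell MEA recorded 40 min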
Procedure, shortened: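 Cortical neurons from rat were grown over microelectrode arrays and used on day 13 or 15 in vitro. Wells with at least 10 active electrodes received test chemical at 0.03-40 uM. Activity during 40 min of exposure was compared with the preceding 40-min baseline.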

[8] = CCTE_Shafer_MEA_acute_cross_correlation_area: CCTE's Neural Acute Assay for Area of Cross Correlation, Shafer Lab (AID 2284024);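 note: area under pooled inter-electrode spike cross-correlation near zero lag as percent change from own baseline; curves fitted for loss of cross-correlation area so actives lower synchrony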
Procedure, shortened: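 Acute exposure of mature rat cortical networks (day 13 or 15 post-plating) to 0.03-40 uM compound. Spontaneous spiking on MEA, 40 min pre- and post-dose at 37 C.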

[9] = molecular target: Estrogen receptor (Homo sapiens) (UniProt P03372); experiment: CCTE_Deisenroth_AIME_96WELL_LUC_Active: CCTE's 96-well Estrogen Receptor Transactivation Assay with AIME metabolic competence (ERTA luciferase; metabolism positive), Deisenroth Lab (AID 2284023; active = hit-call score of the fitted dose curve at least 0.9, where 1 is the maximum)
Procedure, shortened: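 Metabolism-positive mode: induced rat hepatic S9 in alginate microspheres conditions test solutions (0.002 - 200 uM, 10 points) for 2 hours. VM7Luc4E2 ER luciferase reporter cells then exposed 24 h; positive-direction fit against 17beta-estradiol, n=4 typical.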

[10] = molecular target: Estrogen receptor (Homo sapiens) (UniProt P03372); experiment: CCTE_Deisenroth_AIME_96WELL_LUC_Inactive: CCTE's 96-well Estrogen Receptor Transactivation Assay without AIME metabolic competence (ERTA luciferase; metabolism negative), Deisenroth Lab (AID 2284025; active = hit-call score of the fitted dose curve at least 0.9, where 1 is the maximum)
Protocol: CCTE_Deisenroth_AIME_96WELL (AIME metabolism assay) is a cell-based, single-readout assay that uses VM7Luc4E2, a human mammary gland/breast cell line, with measurements taken at 24 hour after chemical dosing in a 96-well plate.CCTE_Deisenroth_AIME_96WELL_LUC_Inactive is one of four assay components measured or calculated from the CCTE_Deisenroth_AIME_96WELL assay. It is designed to make measurements of luciferase induction, a form of inducible reporter, as detected with bioluminescence signals by luciferase-coupled ATP quantitation technology.CCTE_Deisenroth_AIME_96WELL_LUC_Inactive is a component of the CCTE_Deisenroth_AIME_96WELL assay that measures the effect of retroftting the VM7Luc ERTA assay with the Alginate Immobolization of Metabolic Enzymes (AIME) metabolism method. AIME is optimized to impart phase I hepatic metabolism using phenobarbital/beta-naphthoflavone induced hepatic S9 from male Sprague Dawley rats. Parent chemicals are incubated for 2 hours in the AIME assay prior to transfer to the VM7Luc ERTA assay plate. […] This endpoint evaluates reporter induction in metabolism negative mode. […] This assay endpoint, CCTE_Deisenroth_AIME_96WELL_LUC_Inactive, was analyzed in the positive analysis fitting direction relative to 17beta-estradiol as the positive control in the ERTA assay. […]

Chain of Estrogen receptor (Homo sapiens) (P03372 whole entry, looked up): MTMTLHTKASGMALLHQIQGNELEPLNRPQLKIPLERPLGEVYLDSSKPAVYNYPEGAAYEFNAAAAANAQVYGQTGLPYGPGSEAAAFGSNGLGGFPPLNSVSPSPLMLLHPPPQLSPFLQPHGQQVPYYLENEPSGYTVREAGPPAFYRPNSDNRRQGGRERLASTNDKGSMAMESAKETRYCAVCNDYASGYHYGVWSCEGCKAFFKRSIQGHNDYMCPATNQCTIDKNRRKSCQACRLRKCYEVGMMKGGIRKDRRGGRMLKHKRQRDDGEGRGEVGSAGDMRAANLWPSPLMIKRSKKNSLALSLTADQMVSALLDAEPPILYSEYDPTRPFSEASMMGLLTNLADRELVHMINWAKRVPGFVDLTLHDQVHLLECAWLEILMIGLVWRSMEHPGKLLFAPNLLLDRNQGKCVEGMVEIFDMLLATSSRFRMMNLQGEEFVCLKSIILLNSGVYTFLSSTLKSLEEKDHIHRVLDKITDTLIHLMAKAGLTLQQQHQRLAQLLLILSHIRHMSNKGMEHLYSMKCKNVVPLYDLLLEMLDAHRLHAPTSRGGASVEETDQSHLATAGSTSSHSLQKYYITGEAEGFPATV

CCn1cc(C(=O)O)c(=O)c2ccc(C)nc21
outcome [1]: inactive | outcome [2]: inactive | outcome [3]: inactive | outcome [4]: inactive | outcome [5]: inactive | outcome [6]: inactive | outcome [7]: inactive | AC50 [8]: 0.003 µM (active)

O=C(c1ccc(OCCN2CCCCC2)cc1)c1c(-c2ccc(O)cc2)sc2cc(O)ccc12
outcome [1]: inactive | outcome [2]: inactive | AC50 [3]: 32.5 µM (active) | outcome [4]: inactive | AC50 [5]: 33.9 µM (active) | outcome [6]: inactive | outcome [7]: inactive | outcome [8]: inactive

N[C@@H](CCC(=O)O)C(=O)O
outcome [1]: inactive | outcome [2]: inactive | outcome [3]: inactive | outcome [4]: inactive | outcome [5]: inactive | outcome [6]: inactive | outcome [7]: inactive | outcome [8]: inactive

CC(C)CCCC(C)(C)O
outcome [1]: inactive | outcome [2]: inactive | outcome [3]: inactive | outcome [4]: inactive | outcome [5]: inactive | outcome [6]: inactive | outcome [7]: inactive | outcome [8]: inactive

c1ccc(OCCOc2ccccc2)cc1
outcome [1]: inactive | outcome [2]: inactive | outcome [3]: inactive | outcome [4]: inactive | outcome [5]: inactive | outcome [6]: inactive | outcome [7]: inactive | outcome [8]: inactive

CC(C)(CO)CO
outcome [1]: inactive | outcome [2]: inactive | outcome [3]: inactive | outcome [4]: inactive | outcome [5]: inactive | outcome [6]: inactive | outcome [7]: inactive | outcome [8]: inactive

CC(=O)c1ccc(C)cc1
outcome [1]: inactive | outcome [2]: inactive | outcome [3]: inactive | outcome [4]: inactive | outcome [5]: inactive | outcome [6]: inactive | outcome [7]: inactive | outcome [8]: inactive

CCCCN(CCO)CCO
outcome [1]: inactive | AC50 [2]: 24.1 µM (active) | outcome [3]: inactive | outcome [4]: inactive | outcome [5]: inactive | outcome [6]: inactive | AC50 [7]: 15 µM (active) | outcome [8]: inactive

CC/C(=C(\c1ccccc1)c1ccc(OCCN(C)C)cc1)c1ccccc1
AC50 [1]: 18.3 µM (active) | outcome [1]: inactive | AC50 [2]: 3.74 µM (active) | outcome [2]: inactive | AC50 [3]: 18.3 µM (active) and 15.8 µM (active) | AC50 [4]: 15.3 µM (active) | outcome [4]: inactive | AC50 [5]: 18.3 µM (active) | outcome [5]: inactive | outcome [6]: inactive | AC50 [7]: 18.3 µM (active) and 13.2 µM (active) | outcome [8]: inactive

CCCO[Si](OCCC)(OCCC)OCCC
outcome [1]: inactive | AC50 [2]: 15 µM (active) | outcome [3]: inactive | outcome [4]: inactive | outcome [5]: inactive | outcome [6]: inactive | AC50 [7]: 2.98 µM (active) | outcome [8]: inactive

CCCCOCCOCCO
outcome [1]: inactive | outcome [2]: inactive | outcome [3]: inactive | outcome [4]: inactive | outcome [5]: inactive | outcome [6]: inactive | outcome [7]: inactive | outcome [8]: inactive

c1ccc(Cc2ccccc2)cc1
AC50 [9]: 74.4 µM (active) | outcome [10]: inactive
